Pf apPOL inh: Pf-apPOL DNA polymerase inhibition. Recombinant Pf-apPOL, molecular beacon fluorescence, 1.5 h. inhibition, % at 10 µM. 0.25% of 210,000 active
mHTT CaM bind: inhibitors of human mutant huntingtin-calmodulin interaction; AlphaScreen His-mHTT/GST-CaM binding, luminescence; P42858; AID 1671202; 3.6% of 190,000 active; inhibition, % at 15 µM;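 further: 0% = both proteins with DMSO and 100% = one protein alone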
* = called active by the depositor. Many of the other results were omitted from the sample, so hits are more common in it than they were. No stated cut-off is given here; in the data, active means inhibition above about 50%; inactive means the rest.

COCCNC(=O)CC1CCN(C(=O)c2ccc(C)cc2)CC1 was read as Pf apPOL inh -17 and mHTT CaM bind 0.
Screening CCCN1C(=O)/C(=C\c2nc3ccccc3c(=O)n2-c2ccc(OC)cc2)c2ccccc21 returned Pf apPOL inh -34 and mHTT CaM bind 3.
`COc1ccc(Br)cc1C1Nc2ccc3ncccc3c2C2=C1C(=O)CC(C)(C)C2` (stereo unspecified) gave Pf apPOL inh 6 and mHTT CaM bind 53*.
Screening COc1cc(/C=C2\C(=O)ON=C2C)ccc1OCc1ccccc1F returned Pf apPOL inh -4 and mHTT CaM bind 41.
CN(C)CCNC(=O)COc1ccc(C23CC4CC(CC(C4)C2)C3)cc1 was read as Pf apPOL inh -3 and mHTT CaM bind 95*.
For COCCN1C(=O)CCC2(CNC(=O)c3ccco3)CCCC12 (stereo unspecified) the results were Pf apPOL inh -1 and mHTT CaM bind -6.
Screening CCCc1c(C(=O)N2CCOCC2)cnn1-c1ccccc1Cl returned Pf apPOL inh -3 and mHTT CaM bind -2.
Cc1ccccc1CN1C(=O)/C(=C/C(=O)O)Sc2ccccc21 was read as Pf apPOL inh 28 and mHTT CaM bind 27.
Screening CCn1c(SC)nnc1-c1nn(C)c2c1CN(C(=O)c1ccc(F)c(F)c1)CC2 returned Pf apPOL inh -2 and mHTT CaM bind 1.
For N=C1S/C(=C\c2ccc(-c3cccc(F)c3)o2)C(=O)N1c1nccs1 the results were Pf apPOL inh -9 and mHTT CaM bind 62*.
Cn1ncc(N2CCCC(C(=O)NC3CCCCC3)C2)cc1=O (stereo unspecified) was read as Pf apPOL inh 2 and mHTT CaM bind 0.
`CC1CCCCC1NS(=O)(=O)c1cccc2nsnc12` (stereo unspecified) gave Pf apPOL inh -9 and mHTT CaM bind 4.
CC(=O)N(C)C1=C(N2CCCC2)C(=O)c2ccccc2C1=O was read as Pf apPOL inh -3 and mHTT CaM bind 15.
Screening CCOc1cc(C=C2C(=O)c3ccccc3C2=O)ccc1OC(C)C(=O)O (stereo unspecified) returned Pf apPOL inh -4 and mHTT CaM bind 16.
COc1ccc(OC)c(C2Nc3ccc4ncccc4c3C3=C2C(=O)CC(C)(C)C3)c1 (stereo unspecified) was read as Pf apPOL inh 0 and mHTT CaM bind 42.
For FC(F)(F)Oc1ccc(N=Cc2ccc(Br)s2)cc1 the results were mHTT CaM bind -11.
`Clc1ccc(-c2csc(Nc3ccc(Oc4ccccc4)cc3)n2)cc1` gave Pf apPOL inh 1 and mHTT CaM bind 52*.
Cc1ccc(S(=O)(=O)N2CCC(=O)N([C@H](COCc3cccc(C(F)(F)F)c3)C(C)C)CC2)cc1 was read as Pf apPOL inh -10 and mHTT CaM bind 22.
COc1cc(C2C(C#N)=C(N)Oc3n[nH]c(-c4cc(OC)c(OC)c(OC)c4)c32)ccc1O (stereo unspecified) was read as Pf apPOL inh -3 and mHTT CaM bind 10.
O=C1OC(c2ccco2)=N/C1=C/c1ccc(F)cc1 was read as Pf apPOL inh 0 and mHTT CaM bind 20.
Screening COc1ccc(C2C(C#N)=C(N)Oc3cccc(O)c32)cc1 (stereo unspecified) returned Pf apPOL inh -5 and mHTT CaM bind 8.
O=C(CSc1nnc(N2CCN(c3ccc(F)cc3)CC2)s1)NCc1ccco1 was read as Pf apPOL inh -3 and mHTT CaM bind -5.
`CCOc1ccccc1NC(=O)c1cc2cc3ccc(OC)cc3nc2s1` gave Pf apPOL inh 0 and mHTT CaM bind 3.
O=C(COc1ccc(Cl)cc1)N1CCC(N2CCc3ccccc32)CC1 was read as Pf apPOL inh -4 and mHTT CaM bind 86*.
For Cc1ccc(C(=O)N2CCC(CCNS(=O)(=O)c3cccc4cccnc34)CC2)cc1 the results were Pf apPOL inh -1 and mHTT CaM bind 62*.
CCN(CC)c1ccc(NC2=C(n3nnc4ccccc43)C(=O)c3ccccc3C2=O)cc1 was read as Pf apPOL inh -3 and mHTT CaM bind 70*.
`Cc1ccc2ccc(C(Nc3ccccn3)c3cccc(O)c3)c(O)c2n1` (stereo unspecified) gave Pf apPOL inh -16 and mHTT CaM bind 76*.
FC(F)(F)c1cccc(N2CCC(N=CN3CCOCC3)=N2)c1 was read as Pf apPOL inh -19 and mHTT CaM bind 37.
CCn1ccc(C(=O)N2CCC(CCOC)CC2)n1 was read as Pf apPOL inh 3 and mHTT CaM bind -3.
COc1ccc(CCNC(=O)N2CCN(Cc3nc4ccccc4[nH]3)CC2)cc1 was read as Pf apPOL inh -109 and mHTT CaM bind 100*.
`O=C(NCC1CC1)c1cncc(-c2cc(F)ccc2F)c1` gave Pf apPOL inh -4 and mHTT CaM bind -3.
For CCCCOc1ccc(NC(=O)c2cccc([N+](=O)[O-])c2C)cc1 the results were Pf apPOL inh 1 and mHTT CaM bind 5.
Screening COc1ccc(C(C#N)N2N=C(C)CC2c2ccccc2)cc1OC (stereo unspecified) returned Pf apPOL inh 5 and mHTT CaM bind 5.
Screening Cc1cc(C)nc(Nc2nc(C(=O)NCCc3c[nH]c4ccccc34)cs2)n1 returned Pf apPOL inh -6 and mHTT CaM bind 86*.
For O=C(CSc1cccs1)NC1=NN(c2ccccc2)C(=O)C1 the results were Pf apPOL inh -2 and mHTT CaM bind 82*.
For OCc1nc2ccc(-c3nc4ccccc4[nH]3)cc2[nH]1 the results were Pf apPOL inh 0 and mHTT CaM bind 11.
`Cc1ccc(OCC(O)CNC(C)C)cc1` (stereo unspecified) gave Pf apPOL inh 2 and mHTT CaM bind -9.
Screening O=C(c1cccs1)N1CCc2ccc([N+](=O)[O-])cc2C1 returned Pf apPOL inh -4 and mHTT CaM bind -9.
COc1ccc([C@H]2C=C3CNS(=O)(=O)[C@H]3C[C@H]2OC(=O)c2cccc(C)c2)cc1 was read as Pf apPOL inh -4 and mHTT CaM bind 82*.
c1ccc(Oc2nc(N3CCCCC3)nc3c2CN(Cc2cccnc2)CC3)cc1 was read as Pf apPOL inh -2 and mHTT CaM bind 53*.
For N#Cc1nc(-c2cccs2)oc1N1CCN(C(=O)c2ccco2)CC1 the results were Pf apPOL inh -2 and mHTT CaM bind -2.
Screening c1ccc(Cc2nc(N3CCOCC3)c3c4c(sc3n2)CCCC4)cc1 returned Pf apPOL inh 0 and mHTT CaM bind -34.
For COc1cccc(C2C3=C(NCCN=C3c3ccc(Cl)cc3)C(=O)N2c2ccccc2)c1 (stereo unspecified) the results were Pf apPOL inh 5 and mHTT CaM bind 7.
`CN(C)c1ccc2ncc(=O)n(C)c2n1` gave Pf apPOL inh -5 and mHTT CaM bind -3.
Screening Cc1cc(C(=O)N2CCC(c3nnc(-c4ccc(F)cc4)o3)CC2)c(C)o1 returned Pf apPOL inh -5 and mHTT CaM bind 100*.
For COc1ccccc1N1C(=O)CCC1=O the results were Pf apPOL inh 8 and mHTT CaM bind -5.
Screening COc1cc(O)c(CN(C)C)c2oc(-c3ccccc3)cc(=O)c12 returned Pf apPOL inh -3 and mHTT CaM bind 1.
Screening CCNC(=O)CCC(=O)N1CC2CCCN2c2ccccc21 (stereo unspecified) returned Pf apPOL inh -3 and mHTT CaM bind 11.

Bioassay records as filed in PubChem.
